# Source: PubChem
# Many of the other results were omitted from the sample, so hits are more common in it than they were.
# Marburg entry inh: Marburg virus entry inhibition; Marburg virus pseudotyped entry inhibition, cell reporter; Potency, µM (highest dose often 37.8 µM), inactives show at the top dose activity change, negative = inhibition, hits mostly inhibitors; actives 1.8% (n = 300,000); AID 540276; calls by dose curve; tested in HEK293 cells; note: potency is the fitted concentration of half-maximal effect; % is set by controls: 0 for no effect and ±100 for the full control effect
# Cycloheximide cs: counter-screen hit for Shiga toxin inhibitors, cycloheximide; cell reporter, cycloheximide protein synthesis inhibition counterscreen; actives 12% (n = 300,000); max response, %; in the data active = max response mostly above about 13%, no sharp cut-off; inactive = mostly below about 14%; note: read at 38.3 µM for the half of the compounds with a filed dose; 0% is about no effect
# AMA1-RON2 inh: inhibitors of Plasmodium falciparum AMA1-RON2 interaction | AlphaScreen AMA1-biotinylated RON2 peptide binding | Potency, µM (series often up to 58.2 µM), inactives show at the highest dose activity change, negative = inhibition, actives largely listed as inhibitors | actives 0.2% (n = 360,000) | AID 720542; active = well fitted inhibition curve with a large enough effect; inconclusive = small, poorly fitted or top-dose-only effect; inactive = no such curve, though single readings can be large or run the other way;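 note: potency is the fitted concentration of half-maximal effect; 0% = vehicle wells and -100% = peptide control; nearly all actives have a fitted effect of over 45% in size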
#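 AMA1 (3D7) with his tag at 25 nM final met compounds first, then biotinylated RON2 peptide at 25 nM; detection used donor plus acceptor beads, 10 µg/mL apiece, read by AlphaScreen after 30 min at room temperature.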
# Lassa entry inh: blocks Lassa virus binding to or entry into cells; Potency, µM (doses to about 37.9 µM), for the others: at the top dose activity change, negative = inhibition, actives largely listed as inhibitors; Lassa virus pseudotype entry inhibition, cell reporter; actives 1.2% (n = 300,000); AID 540256; calls by dose curve; tested in HEK293 cells; note: potency is the fitted concentration of half-maximal effect; % is set by controls: 0 for no effect and ±100 for the full control effect; nearly all actives have a fitted effect of over 50% in size
# Shiga inhibitor: Shiga toxin inhibition | actives 9.2% (n = 290,000) | inhibition, % at 38.7 µM | Vero cells, Shiga toxin protein synthesis inhibition reporter | AID 2315; in the data active = inhibition mostly above about 28%, no sharp cut-off; inactive = mostly below about 43%; note: 0% is about no effect
# The depositor's hits bear a star; u = inconclusive; x = not tested or not shown; [ ] = another dose, or the depositor's remark.
SMILES,Marburg entry inh,Cycloheximide cs,AMA1-RON2 inh,Lassa entry inh,Shiga inhibitor
CCNS(=O)(=O)c1ccc(OC)c(C(=O)NC2CCCCC2)c1,-1%[46.1 µM],-4,-7%,1%[46.1 µM],20
O=C(O)C1Nc2ccc(Br)cc2C2C=CCC12 (centres undefined),x,-1,10µM*,x,-9
O=C(O)C[C@H](C(=O)OCCOc1ccccc1)N1CCOCC1,0%,x,x,x,x
NC1C2CN(c3nc4c(cc3F)c(=O)c(C(=O)O)cn4-c3ccc(F)cc3F)CC12 (centres undefined),-13%,1,4%,0%,-7
O=C(N/N=C/c1cccs1)c1ccc2ccccc2c1,u,54*,17%,-27%,109*
C/C(=N\NC(=O)c1ccc(F)cc1)c1ccc(N2CCOCC2)cc1,u,21*,13%,4%[46.1 µM],74*
CC(C)NS(=O)(=O)c1ccc(NCCCn2ccnc2)c([N+](=O)[O-])c1,-1%[46.1 µM],2,-9%,x,14
O=C(O)c1csc(-c2cccs2)n1,11%[46.1 µM],-2,6%,21%[46.1 µM],6
COc1cccc(C(=O)Nc2cc3c(cc2C(=O)c2ccc(C)cc2)OCCO3)c1,u,x,x,14%[46.1 µM],x
CSc1ccc(-c2sc(Nc3cccc4ccccc34)n[n+]2-c2ccccc2)cc1,x,22*,24%,x,17*
Cc1ccsc1C(=O)OCc1nnc(-c2ccccc2)o1,1%,x,27%,u,x
Fc1ccc(NC(=S)NC23CN4CN(CN(C4)C2)C3)cc1,19%,-6,27%,7%,-10
O=C(CNS(=O)(=O)c1ccc2ccccc2c1)OCc1nnc(-c2ccccc2)o1,4%,32*,-5%,4%,22
Cc1cnc(C(=O)Nc2nnc(C(C)C)s2)cn1,u,41*,19%,23%,71*
COc1ccccc1NC(=O)c1cc(-c2cc(OC)c(OC)c(OC)c2)nc2ccccc12,3.2µM*,6,-2%,u,12
CCCCn1c(N)c(N(CCC(C)C)C(=O)COC(=O)c2ccc3ccccc3c2)c(=O)[nH]c1=O,13%[46.1 µM],x,-15%,4%,x
CC(C)CC(=NNC(=O)c1ccncc1)c1cc(Cl)ccc1O,u,x,67%,3.2µM*,x
Cc1ccc(OCCCCNC(C)(C)C)c([N+](=O)[O-])c1,16µM*,1,u,-1%,-15
O=C1NC(=O)N(Cc2ccccc2)C(=O)/C1=C/c1cnn(-c2ccccc2)c1,x,30*,x,x,51*
CC(C)(C)[C@@H]1C=C(C(=O)Nc2ccccc2)O[C@H](OCc2ccc(CO)cc2)C1,x,26*,0%,x,50
COc1cc(NC(=O)c2onc(C)c2Cl)cc(OC)c1OC,x,-2,0%,x,-9
N#Cc1nc(-c2ccco2)oc1NCc1ccccc1Cl,1%,12*,-4%,10%,44
COc1ccccc1-c1noc(CSc2nnc(Cc3ccccc3)n2-c2ccc(C)c(C)c2)n1,4%[46.1 µM],x,x,-21%[46.1 µM],x
Cc1cc(NC(=O)CSc2cn(CCNC(=O)c3ccc(Cl)cc3)c3ccccc23)no1,0%,38*,-5%,x,13
Cc1ccc(SCC(=O)Nc2ccc(N3CCN(C)CC3)c(F)c2)c(C)c1,x,24*,-4%,x,37
SMILES,Marburg entry inh,Cycloheximide cs,AMA1-RON2 inh,Lassa entry inh,Shiga inhibitor
C[C@H](O)[C@@H]1C(=O)N2CCc3ccc(-c4ccccc4)cc3[C@@H]2C[C@@H]1N(C)C(=O)Nc1cc(Cl)cc(Cl)c1,x,x,-17%,x,x
CCCCc1ccc(NC(=O)CC(C)C)cc1,u,29*,6%,-4%,66*
O=C(Nc1ccc(Cl)cn1)C1CCN(c2ncnc3c2nc2n3CCCCC2)CC1,3.5µM*,3,-6%,-6%[46.1 µM],9
COc1cc(/C=N/O)ccc1OCc1ccccc1Cl,u,48*,6%,u,86*
Fc1ccc(-c2cc(-c3nc(-c4cccc(Cl)c4)no3)[nH]n2)cc1,x,x,x,24%[46.1 µM],x
COc1cc([C@H](O)CO)ccc1O,15%,x,x,x,x
Cc1c(Nc2nc(-c3ccc(Cl)cc3)cs2)c(=O)n(-c2ccccc2)n1C,u,-3,-11%,4%,-11
O=C1CC(Sc2nnc(-c3ccccc3)o2)C(=O)N1c1ccccc1 (centres undefined),u,22*,10%,11%,49*
Cc1ccc(Cn2c(=O)n(-c3cccc(C(F)(F)F)c3)c(=O)c3c(C)c(C)sc32)c(C)c1,-2%[46.1 µM],x,x,-1%[46.1 µM],x
